Source: PubChem
KDM5B inh: Primary screen for KDM5B Histone Demethylases FDH-coupled qHTS. Potency, µM (top dose mostly 57.7 µM), most hits filed as inhibitors. KDM5B demethylase, FDH-coupled NADH fluorescence (FDH is formaldehyde dehydrogenase). 220,000 compounds, 2.6% hits. Lysine-specific demethylase 5B (Homo sapiens), Q9UGL1; active = well fitted inhibition curve with a large enough effect; note: nearly all actives have a fitted effect of over 70% in size
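Here, H3K4me3 peptide (12.5 µM in substrate mix) is demethylated by KDM5BΔAP, 200 nM final, after 10 min compound exposure. Formaldehyde product is coupled through FDH (0.25 U/mL in mix) to NADH fluorescence; 30-min ΔRFU feeds dose-response curves.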
A number is an active result; . = inactive. The sample as a whole holds a higher share of hits than the screen did.

SMILES	KDM5B inh
Cc1nc(NCc2ccccc2)sc1C(=O)NCCC(C)C	.
CS(=O)(=O)CC[C@H](NC(=O)C1=C[C@@H](NC(=O)CCN)[C@@H](O)[C@H](O)C1)C(N)=O	40µM
COc1ccc(CCNC(=O)Nc2cccc(CN3CCOC3=O)c2)cc1	.
Cc1ccc(C(=O)N[C@@H]2CN(c3ncccn3)C[C@H]2CO)nc1	20µM
Cc1cccc(NC(=O)Cn2c(-c3cnccn3)nc(C)c(CCO)c2=O)c1C	.
O=C(CCc1cc2ccccc2[nH]c1=O)NCCCN1CCCC1=O	.
COC[C@@H]1CCCN1CCC(=O)Nc1ccc(C(=O)OC)cc1	.
COc1ccc2ccc(OCc3nc(C(=O)N4CCCNC(=O)C4)co3)cc2c1	.
Cc1ccc(N2CC(c3noc(-c4ccsc4)n3)CC2=O)cc1 (stereo not given)	.
O=C(Cc1cccs1)N1CCN(c2cc(C(F)(F)F)ncn2)CC1	.
Cn1c(=O)c2c(SCC(=O)NCc3ccco3)nc(-c3ccccc3Cl)nc2n(C)c1=O	.
Cc1ccc(NC(=O)C(C)N(C)Cc2ccc3c(c2)OCCO3)c(Br)c1 (stereo not given)	.
COc1ccc(Nc2nc3cc(C)ccc3nc2NS(=O)(=O)c2ccc(C)cc2)cc1	.
CC(C)C[C@@H]1N[C@H](C(=O)NC2CCC2)Cc2cn(Cc3nccn3C)c3cccc1c23	.
CC(C)(C)c1nc(C(=O)N2CCN(c3ncccn3)CC2)n2ccncc12	79µM
CNC(=O)C(C)Cn1ccnc1-c1cccc(CN(C)C)c1 (stereo not given)	.
COc1ccc(C)cc1NC(=O)Cn1c(N2CCc3ccccc3C2)nc(C)cc1=O	.
N#Cc1ccc(C(=O)NC2CCN(C(=O)N3CC4CC(C3)[C@H]3CCCC(=O)N3C4)CC2)cc1 (stereo not given in full)	.
Cc1ccc(F)cc1S(=O)(=O)N1C[C@@H](C)[C@@](C)(O)C1	.
Cc1ccc(-c2cc3c(=O)n(CCNC(=O)c4ccc(N(C)C)cc4)ccn3n2)cc1C	28.2µM
COc1ccc(NC(=O)Cc2cc(OC)c(OC)c(OC)c2)cc1NS(C)(=O)=O	.
COc1ccc2cc(C(=O)N(C)C3CCc4nn(C)c(=O)n4CC3)[nH]c2c1 (stereo not given)	.
Cc1ccc(NC(=O)N2Cc3[nH]cnc3C[C@H]2c2nc(C(C)C)no2)cc1	.
Cc1ccc(-c2cc3c(=O)n(CCNC(=O)c4ccoc4)ccn3n2)c(C)c1	.
O=C(CCc1ncc(-c2ccccc2F)o1)NCCN1CCOCC1	.
SMILES	KDM5B inh
Cc1ccc(Cn2c(SCC(=O)O)nc3c2c(=O)[nH]c(=O)n3C)cc1	.
O=C1CC(c2noc(-c3cccc(F)c3)n2)CN1C1CCCCC1 (stereo not given)	.
CCn1c2c(c(=O)n1Cc1ccccc1)CCN(C(=O)C1CCC(OC)CC1)C2 (stereo not given)	.
CCCCCCNc1nc2c(c(=O)[nH]c(=O)n2C)n1Cc1cccc(C)c1	.
O=C(Nc1ccccc1)N1CCC(Oc2ccccc2-c2nc(-c3ccccc3)no2)C1 (stereo not given)	32µM
O=C(N/N=C/c1ccccc1F)C1CC1	.
Cc1ccc(C)c(NC(=O)Cn2ccn3nc(-c4ccc(F)cc4)c(CO)c3c2=O)c1	17.8µM
Cc1ocnc1C(=O)N1CCC2(CC1)CN(CC(C)c1ccccc1)C(=O)O2 (stereo not given)	.
CC(C)(C)C1CCc2onc(C(=O)N3CCCC3)c2C1 (stereo not given)	.
CCn1ncc(CN2CCCCCNC(=O)CC2c2ccccc2)c1C (stereo not given)	.
CC(C)c1ccc(CNC(=O)CN2CC3CC(C2)[C@H]2CCCC(=O)N2C3)cc1 (stereo not given in full)	.
O=C(c1ccc(N2CC3CC(C2)[C@H]2CCCC(=O)N2C3)nc1)N1CCc2ccccc21 (stereo not given in full)	.
O=C(Cn1ccc2cc(Br)ccc21)NC1CC1	.
CCC1(N2CCN(C(=O)Nc3cc(Cl)ccc3OC)CC2)CCN(C(=O)NC)C1 (stereo not given)	.
COc1ccc(OC)c(S(=O)(=O)N2CCCOCCNC(=O)[C@@H]3CCCC[C@@H]32)c1	.
COc1cccc(Nc2ncc(-c3ccccc3)c3c2OCC3)c1	20µM
CC(C)(C)C(=O)NCCCC(=O)NCc1ccco1	.
NC(=O)CN1C(=O)CO[C@H]2CN(Cc3ccc(Cl)cc3)C[C@H]21	.
O=C(Cc1ccc(Cl)cc1)NC1CCN(c2cc(-c3ccc(F)cc3)[nH]n2)CC1	.
O=C(CN1CCN(c2ccccc2)CC1)N1N=C(c2cc3ccccc3o2)CC1c1ccco1 (stereo not given)	.
Cc1[nH]c2ccc(C(=O)OCC(=O)N3CCCC3=O)cc2c1C	.
CC(C)(C)C1CCC(NC(=O)c2ccncc2)CC1 (stereo not given)	.
Cc1cc(C(=O)N2CCC(NC(=O)C3CCCCC3)CC2)c2ccccc2n1	.
CN1C[C@H](C(=O)N2CCN(c3ccccn3)CC2)C[C@H]1c1cccc(C(F)(F)F)c1	39.8µM
FC(F)(F)c1cc(Nc2cnc3ccc(N4CCOCC4)nn23)ccc1Cl	32µM
SMILES	KDM5B inh
CCOc1ccccc1NC(=O)Nc1ccc(CN2CCOCC2)cc1	.
Cc1ccc2oc(-c3cc(NC(=O)CC(C)C)ccc3O)nc2c1	.
Cc1cc(C(=O)NCC(F)(F)F)c2c(C3CCNC3)noc2n1 (stereo not given)	.
O=C(NCC1CC1)c1noc(-c2ccccc2F)n1	20µM
COc1ccc2c(C)c(CCC(=O)Nc3ccc(OC)c(OC)c3)c(=O)oc2c1	.
CCc1ccccc1S(=O)(=O)N1CCC(n2cnnc2C(C)C)CC1	.
Cn1ncc(N2CCOC(CCNc3cnc4ccccc4n3)C2)cc1=O (stereo not given)	31.6µM
O=C(O)CCCC(=O)N1CCNCC1	.
O=C(NCC1Cn2cccc2C(=O)N1Cc1ccccc1)c1ccncc1 (stereo not given)	.
CN1CCN(c2cc(=O)c3ccnc(-c4cccc(CO)c4)c3o2)CC1	28µM
O=C(OCC(=O)N1CCOCC1)c1ccccc1-c1nc2ccccc2s1	.
CCOC(=O)C1CCCN(c2ccc(C#N)cn2)C1 (stereo not given)	.
O=C1CCCc2c1cc(C(=O)NC1CCCCCC1)c(=O)n2-c1ccc(C(F)(F)F)cc1	.
CN(C)c1ncc(C(=O)NCc2ccc(Cl)cc2)cn1	.
Cc1csc(NC(=O)C(C)Sc2nnc(-c3ccco3)n2CC(C)C)n1 (stereo not given)	.
CCc1ccc(NC(=O)Cn2c(N(C)Cc3ccccc3)nc(C)cc2=O)cc1	.
O=C(NC1CCCCC1)[C@@H]1C[C@@H](O)CN1C1CCN(C(=O)c2cc(F)ccc2F)CC1	.
CSCCC(=O)N1CCCC(CCc2ccccc2F)C1 (stereo not given)	.
C=CCN(C)C(=O)[C@@H]1Cc2cn(Cc3nccn3C)c3cccc(c23)[C@H](CC(C)C)N1	.
Cc1ccc(NC(=O)O[C@@H]2CC[C@]3(C)C(CC[C@@H](O)[C@H]3CC(=O)N3CCC[C@H]3CO)[C@]2(C)CO)cc1 (stereo not given in full)	.
Cc1ccc(C#N)c(N2CC[C@@]3(O)CCN(S(=O)(=O)N(C)C)C[C@H]3C2)n1	28µM
CCC(C)Sc1nc2c(c(=O)n(C)c(=O)n2C)n1Cc1ccccc1Cl (stereo not given)	.
O=C(Cc1cccc(F)c1)NCCn1ccn2nc(-c3ccc(F)cc3)cc2c1=O	.
CC1CCC(NC(=O)CN2C(=O)C(C)(C)c3cc(S(=O)(=O)N4CCC(C)CC4)ccc32)CC1 (stereo not given)	.
Cc1nnc(SCc2c(C(=O)NC(C)C)oc3ccccc23)s1	.
O=C1CO[C@H]2CN(c3ncccn3)C[C@H]2N1CC1CCCCC1	35µM
O=C(NC[C@H]1OC[C@@H](NC2CCOCC2)[C@@H]1O)N1CCOCC1	.
